In ChEMBL document CHEMBL4888484, “Replenishing the malaria drug discovery pipeline: Screening and hit evaluation of the MMV Hit Generation Library 1 (HGL1) against asexual blood stage Plasmodium falciparum ,using a nano luciferase reporter read-out” (2022):
Out of some 150,000 compounds screened, about 540 (0.36%) showed an effect of 50% or more. The list comes from a sample in which strong results are over-represented; it also holds similar structures and randomly drawn compounds.

The molecules below were run on Plasmodium falciparum (assay: Primary screen in NF54 nanoGlo assay, in single point, at 2uM, 72h; a lower Z score goes with more inhibition). Conditions: timepoint 72 hour.
Assay type: functional, Erythrocyte

Structure (SMILES) | % Inhibition [%] | Z score
CCN1CC(=O)N[C@H]2CN(C(=O)c3cnn(CC)c3C)CC[C@@H]2OCc2cccc(c2)Oc2cc(OC(C)C)cc(c2)C1=O | -5 | 0.73
O=C(COc1ccc(Cl)cc1)NC1CCN(Cc2ccccc2)CC1 | -10 | 0.93
C[C@H](NC(=O)c1cncc(O)c1)c1nncn1C | -4 | 0.69
CCN(CC)c1ccc(CNC(=O)[C@H](C)c2c(C)noc2C)cc1F | -12 | 1.74
COc1ccc(C(=O)CN2C=CCC=C2c2nc(-c3ccc(Cl)cc3)cs2)cc1 | 75 | -6.73
CC1(C)CCCN1S(=O)(=O)c1onc(C2CC2)c1Cl | -3 | 0.41
CC(C)C(=O)N[C@@H](N1CCCCCC1)C(Cl)(Cl)Cl | -15 | 2.02
O=S(=O)(CCCOc1ccccc1)NC[C@H]1CCCN1c1ccccc1 | -13 | 2.45
Cc1ccc(CNC(=O)CC2CC2)c2cccnc12 | -16 | 2.46
Cc1cccc(N(CCC#N)C(=O)c2cc3ccccc3c(=O)[nH]2)c1 | -18 | 1.68
Cn1nnc(C(=O)N2CCC(c3ccccc3)(N3CCCC3)CC2)n1 | 7 | -1.29
O=C(Cn1ncn2nc(-c3ccccc3)cc2c1=O)N1CCCCC1 | -20 | 1.75
Nc1nc(-c2ccccc2)c2cc3c(nn12)C[C@H](c1ccc(F)cc1)CC3=O | 57 | 0.5
C[C@@H](C(=O)Nc1c(F)cccc1F)N1CCC(NS(=O)(=O)c2cccs2)CC1 | -7 | 0.81
Cc1noc(C)c1C(=O)N1CCC[C@H](Oc2ncc(Cl)cn2)C1 | -3 | 0.45
CCOc1cc(Cl)ccc1C(=O)NC1CCN(C[C@H]2CCOC2)CC1 | 38 | -0.42
CC(C)n1c(=O)c(NCc2cccc(C(F)(F)F)c2)nc2ccncc21 | 24 | -2.33
Cn1cccc1CCC(=O)NCCc1noc(C2CC2)n1 | -5 | 0.69
OCCOc1cncc(N2CCOC3(CCCCCC3)C2)n1 | 8 | -0.67
CCNCc1cccc(Cl)c1Cl | 4 | -0.5
COc1ccc(-c2c(C(F)(F)F)n[nH]c2-c2ccc(OCc3ccccc3F)cc2O)cc1 | 79 | -11.69
CC1(C)NC(=O)N(CC(=O)N2CCC[C@H]2c2ccc3c(c2)OCCCO3)C1=O | -13 | 1.7
CCc1nc(C#N)cc(N2CCC[C@@H]2CS(C)(=O)=O)n1 | -2 | 0.21
O=C(c1nc2ccccc2[nH]1)N1CCN(c2ccccc2F)CC1 | -1 | 0.23
COc1c2c(cc3c1[C@H](C(=O)NC(c1ccccc1)c1ccccc1)[N+](C)(C)CC3)OCO2 | 2 | -0.21
CCc1cccc(NC(=O)N2CCN(C3=CC4=NC[C@H](C)N4C=N3)CC2)c1 | 58 | -5.02
CC(C)(C)OC(=O)NCc1cccnc1NC(=O)Cc1ccoc1 | 10 | -1.94
COc1cc(CN2C(=O)C(C)C(C)C2=O)ccn1 (stereo not given) | -12 | 1.96

Structure (SMILES) | % Inhibition [%] | Z score
O=C(CN1C(=O)c2ccccc2C1=O)N1CC(=O)N2CCc3ccccc3[C@@H]2C1 | 65 | -8.85
CC(=O)Nc1ccc(S(=O)(=O)NC2(c3nc(C)no3)CCCCC2)cc1 | -3 | 0.55
Cc1nc(O)nc(O)c1CN1CCOCC1 | -10 | 1.65
O=C(COc1ccc(Br)cc1)N1CCN(S(=O)(=O)c2ccc3ccccc3c2)CC1 | -3 | 0.36
C[C@@]1(NC(=O)CCc2nc(C3CCCC3)no2)CC=CCC1 | -10 | 1.9
O=C(c1ccc(-c2cn(-c3ccccc3)cn2)cc1)N1CCOC[C@@H](O)C1 | 5 | -0.8
NC(=O)CN1CCC(Nc2nc3ccccc3n2CCO)CC1 | -7 | 1.08
Cc1ccc(-c2n[nH]c3c2cnc2ccc(C)cc23)cc1 | -5 | 0.82
COc1ccc(Cn2c(C)c(C3=CCN(S(=O)(=O)c4cc(C)c(C)cc4C)CC3)c3ccccc32)cc1 | 0 | 0.05
C[C@H](OC(=O)CNC(=O)OC(C)(C)C)C(=O)N1CCCCCC1 | -12 | 1.29
CN1CCC(NCCOCc2ccc(Cl)cc2Cl)CC1 | 0 | 0
Cc1cccc(Cl)c1NC(=O)N1CCS(=O)(=O)[C@@H](C)C1 | -5 | 0.54
CCn1c(CN2CCCC2)nc2cc(S(=O)(=O)N3CCCCC3)ccc21 | -46 | 5.44
COC(=O)C1CN(C(=O)CCc2cnn(C)c2)CC1c1ccccc1 (stereo not given) | -13 | 2.28
CCc1noc(C2(n3cccn3)CC2)n1 | -8 | 0.8
Cc1nn(-c2nc3ccccc3[nH]2)c(O)c1CCC(C)C | 95 | -12.21
C[C@H](NCCn1cccn1)C(=O)N1CCCCC1 | 3 | -0.33
COc1ccc(C(=O)C[n+]2nc(CNc3ccc(Br)cc3)n3c2CCCCC3)cc1 | 78 | -12.51
CC(C)c1cc(=O)[nH]c(-n2nc(C3CC3)cc2NC(=O)c2ccc(F)cc2)n1 | 90 | -16.95
CCCc1c(C(=O)N2CCNc3ncccc32)cnn1C1CCCC1 | -7 | 1.14
Cc1ccc(O)c(CNCC2(c3ccccc3Cl)CCOCC2)n1 | 98 | -10.48
Cc1ccsc1-c1noc([C@H]2CCc3nccn3C2)n1 | -5 | 0.62
COC(=O)c1ccc(C)c(NC(=O)c2cn(C)cn2)c1O | -2 | 0.17
CCn1c(-c2cc(NC(=O)c3ccc4c(c3)OCO4)[nH]n2)cc2ccc(OC)cc21 | 52 | -0.45
Cc1cccnc1CCNC(=O)N(C)[C@@H](C)c1ccncn1 | -6 | 1.12
CC12CN(S(=O)(=O)c3ccccc3)C3(C(=O)O)CC1CCC23C (stereo not given) | 6 | -0.98
O=C(CCc1ccc(Cl)c(F)c1)N1CC(N2CCc3ccccc3C2)C1 | -9 | 1.44
